Calls of active or inactive are those of the source. Calls follow the shape of the dose curve; as a rule, active = well fitted cell-killing curve with a large enough effect in the repeat runs; inconclusive = weak or mixed curves, or effect the other way; inactive = flat fitted curve, though single readings scatter.
Assay: qHTS assay to identify small molecule HDAC inhibitors - cell viability counter screen (AID 1259365); also: nearly all actives have a fitted effect of over 50% in size
Settings: HCT-116 viability, CellTiter-Glo ATP luminescence, 2 h; series mostly up to 92.4 µM
Source text: U.S. Tox21 Program National Center for Advancing Translational Sciences [NCATS] NIH Chemical Genomics Center [NCGC] U.S. Environmental Protection Agency [EPA] National Institutes of Environmental Health Sciences [NIEHS] National Toxicology Program [NTP] U.S. Food and Drug Administration [FDA] Tox21 Assay Overview: Histone deacetylases (HDACs) are a group of epigenetic enzymes that regulate gene expression by histone deacetylation. HDACs are capable of introducing epigenetic modifications and such aberrations contribute to the onset and progression of several human diseases, thus making HDACs a popular therapeutic target. For identifying endogenous class I/II HDAC inhibitors a homogenous, luminogenic HDAC I/II cell based assay was used to measure the relative activity of class I and II HDACs from cells. Wild type HCT-116 cells were used to screen Tox21 compound libraries for identifying class I/II HDAC inhibitors.
Tox21 Assay Protocol Summary: HCT-116 cells were dispensed at 1,500 per well in 5uL of culture medium into white solid bottom 1536-well plates (Greiner Bio-One, Monroe, NC) using a Multidrop Combi (Thermo Scientific, Waltham, MA) dispenser. The assay plates were incubated at 37 C and 5% CO2 for an overnight, and then 23nL of compounds dissolved in DMSO and positive control were transferred using a Pintool station (Wako, San Diego, CA). The assay plates were incubated at 37C and 5% CO2 for 2hr. After compound treatment, 4uL of CellTiter-Glo reagent (Promega Corporation, Madison, WI) was added to each well of the assay plates using Flying Reagent Dispenser (FRD, Aurora Discovery, San Diego, CA) and incubated the assay plates at room temperature for 30min. The luminescence signal was quantified using a ViewLux plate reader (Perkin Elmer, Shelton, CT).

| Compound | outcome |
| --- | --- |
| Cc1cccnc1 | inactive |
| O=C(O)c1ccccc1C(c1ccc(O)cc1)c1ccc(O)cc1 | inactive |
| Cc1ccc(N(C)C)cc1 | inactive |
| c1c[nH]cn1 | inactive |
| C=CCOC(=O)c1ccccc1C(=O)OCC=C | inactive |
| C[Si](O[Si](C)(C)C)O[Si](C)(C)C | inactive |
| C#C[C@]1(O)CC[C@H]2[C@@H]3CCC4=CC(=O)CC[C@@H]4[C@H]3CC[C@@]21C | inactive |
| CSCCC=O | inactive |
| Cc1ccc2oc(=O)ccc2c1 | inactive |
| CC1=C(C)S(=O)(=O)CCS1(=O)=O | inactive |
| O=C(Oc1ccccc1)c1ccccc1 | inactive |
| COS(C)(=O)=O | inactive |
| CCOC(=O)NNc1nncc2ccccc12 | inactive |
| CN(C)CCC(c1ccc(Cl)cc1)c1ccccn1 (stereo not given) | inactive |
| C=C(C)C(=O)OCCOCCOCCOC(=O)C(=C)C | inactive |
| OC[C@H]1O[C@@](CO)(O[C@H]2O[C@H](CO)[C@@H](O)[C@H](O)[C@H]2O)[C@@H](O)[C@@H]1O | inactive |
| OCc1cccnc1 | inactive |
| COCCCOc1ccnc(CS(=O)c2nc3ccccc3[nH]2)c1C (stereo not given) | inactive |
| CCCCN(CCCC)CCCC | inactive |
| CCCCCCCCCCCCc1ccccc1 | inactive |

| Compound | outcome |
| --- | --- |
| OCC(CO)(CBr)CBr | inactive |
| CC(=O)Nc1ccccc1 | inactive |
| CCCCCC/C(C=O)=C\c1ccccc1 | inactive |
| C=C(C)C(=O)O[C@H]1C[C@@H]2CC[C@@]1(C)C2(C)C | inactive |
| CC(=O)c1ccccc1 | inactive |
| CCc1ccc(CCOc2ccc(CC3SC(=O)NC3=O)cc2)nc1 (stereo not given) | inactive |
| O=P(OC(CCl)CCl)(OC(CCl)CCl)OC(CCl)CCl | inactive |
| CC(O)COCC(C)O (stereo not given) | inactive |
| CCCCCCCC(=O)OC | inactive |
| CN(C)CCCN | inactive |
| CCCCCCCCCCCCS | inactive |
| O=C=NCCCCCCN=C=O | inactive |
| O=C(O)c1cc(O)c(O)c(O)c1 | inactive |
| CCC(O)OC(O)CC (stereo not given) | inactive |
| CCC(O)OCCCOC (stereo not given) | inactive |
| C[C@H]1C[C@H]2[C@@H]3CCC4=CC(=O)C=C[C@]4(C)[C@@]3(F)[C@@H](O)C[C@]2(C)[C@@]1(O)C(=O)CO | inactive |
| CC(C)c1ccc(S(=O)(=O)O)cc1 | inactive |
| CCCCCCCCCCCCCCO | inactive |
| c1ccc2scnc2c1 | inactive |
| Fc1ccc(Br)cc1 | inactive |
